# High-throughput results deposited in PubChem by National Center for Advancing Translational Sciences (NCATS).
# Sampled rows, rich in hits. Any-hit rate of the full collection: about 5.7%.
# HT1080-NT tox: qHTS for induction of synthetic lethality in tumor cells producing 2HG: qHTS for the HT-1080-NT fibrosarcoma cell line | hit rate 1.6% among 360,000 | AID 686970, 2013 | Potency, µM (titrated, usually from 46.1 µM), for the others: top-dose activity, negative = less viability, most hits filed as cytotoxic | HT-1080-NT fibrosarcoma viability, CellTiter-Glo ATP luminescence, 48 h;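 also: NT is the 2HG producing partner of a matched IDH1 knockdown line; 0% = DMSO-treated cells and -100% = media-only wells without cells; nearly all actives have a fitted effect of over 55% in size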
#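 Read-out is CellTiter-Glo luminescence after 10 minutes at room temperature, following 48 hours' compound treatment of HT-1080-NT cells (750 cells/well, RPMI, 5% FBS, 37 degrees C).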
# KB-V1 MDR tox: qHTS assay for MDR1-selective chemotherapeutics: Primary screen using the drug-selected MDR subline cells KB-V1; KB-V1 MDR cells viability, CellTiter-Glo, 72 h; Potency, µM (top dose mostly 46.1 µM), hits mostly cytotoxic; hit rate 3.4% among 400,000; AID 1347076, 2019; also: nearly all actives have a fitted effect of over 60% in size
#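 Drug-selected KB-V1 cells, grown in DMEM lacking phenol red with 10% FBS, receive compound titrations; after three days at 37 degrees C, surviving cell ATP is quantified by CellTiter-Glo luminescence and responses normalized and curve-fitted.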
# HT1080 IDH1KD tx: qHTS for induction of synthetic lethality in tumor cells producing 2HG: qHTS for the HT-1080-IDH1KD cell line; hit rate 2% among 360,000; Potency, µM (highest dose often 46.1 µM), inactives show top-dose activity, negative = toxicity, most hits filed as cytotoxic; HT-1080 IDH1 knockdown viability, ATP luminescence, 48 h;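 also: 0% = DMSO wells and -100% = cell-free medium wells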
#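 Viability of IDH1-knockdown HT-1080 fibrosarcoma cells was assessed by CellTiter-Glo after 48 h at 37 °C with titrated compound; concentration-effect curves were classified by fit quality and response size.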
# KB-3-1 cytotox: qHTS assay for MDR1-selective chemotherapeutics: Primary screen using the parental adenocarcinoma cell KB-3-1 | KB-3-1 viability, CellTiter-Glo ATP luminescence, 72 h | Potency, µM (series often up to 46.1 µM), actives largely listed as cytotoxic | hit rate 1.4% among 400,000 | AID 1347075, 2019; also: nearly all actives have a fitted effect of over 60% in size
#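 Here the drug-naive KB-3-1 line serves as comparator for MDR sub-line selectivity; cells received compound titrations, 72 h at 37 °C, then CellTiter-Glo readout.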
# An asterisk follows results filed as active; i = inactive; ? = inconclusive; . = not tested or not shown; ! = not active in a repeat. Calls follow the shape of the dose curve; as a rule, active = well fitted curve in the direction sought with a large enough effect; inconclusive = small, poorly fitted or top-dose-only effect, or another doubt; inactive = no such curve, though single readings can be large; an effect the other way counts as inactive or inconclusive. Unless noted, % is scaled to controls: 0 for no effect and ±100 for the full control effect; potency is read from the fitted curve at half-maximal effect.
SMILES,HT1080-NT tox,KB-V1 MDR tox,HT1080 IDH1KD tx,KB-3-1 cytotox
O=C(CCC1N=C2c3ccccc3N=C(SCc3ccc(Cl)cc3)N2C1=O)NC1CCCCC1 (stereo not drawn),.,i,.,i
Cc1ccc(-c2nc(N/N=C/c3ccncc3)c3ccccc3n2)cc1,11µM*,23µM*,10µM*,?
CCCCNC(=O)C1(C)CCCCN1Cc1ccc(OCc2ccccc2)cc1 (stereo not drawn),?,15µM*,?,?
O=C(COc1coc(CN2CCN(c3ccc(F)cc3)CC2)cc1=O)NC1CCCCC1,-1%,4.1µM*,-11%,?
Cc1ccc(O)c(C(=O)CC(=O)c2ccccc2Cl)c1,?,7.3µM*,12µM*,?
CSc1cccc2sc(NC(=O)C3=COCCO3)nc12,-8%,i,0%,i
CCOc1ccc(NS(=O)(=O)c2ccc(NS(C)(=O)=O)cc2)cc1,2%,?,-8%,i
Nc1ncnc2c1[nH]c(=S)n2C1OC(CO)C(O)C1O (stereo not drawn),.,i,.,i
COc1ccc(NC(=O)Cn2c(C)cc3ccccc3c2=O)c(OC)c1,.,?,.,i
CC(C(=O)Nc1ccc(C#N)cc1)N(C)CC(=O)Nc1ccccc1Br (stereo not drawn),?,i,23µM*,i
CCN(CC)C(c1ccc(C)cc1)c1nnnn1C1CCCCC1 (stereo not drawn),3%,13µM*,0%,?
Cc1ccc(OCC(=O)Nc2ccccc2N2CCCC2)c(C)c1,1%,i,-4%,i
CN1C(=O)c2cccc3c(S(=O)(=O)Nc4cccc(C(=O)O)c4)ccc1c23,.,i,.,i
CCCc1nn(C)c(C(=O)Nc2cccc(CC)c2)c1Cl,-2%,18µM*,-14%,i
Cc1cc(C)cc(N=Cc2ccc([N+](=O)[O-])s2)c1,?,?,21µM*,?
Cc1nc(-c2coc3cc(O)c(C)cc3c2=O)cs1,18µM*,?,23µM*,?
O=C1c2ccccc2CCc2ccccc21,14%,i,22%,i
COc1cc2ccccc2cc1C(=O)N/N=C/c1cccnc1,-12%,?,?,16µM*
Cc1cc(C)c2c(=O)[nH]c(SCC(=O)c3ccc(C(C)C)cc3)nc2n1,11%,16µM*,12%,i
CCCC(=O)N1CCN(c2nc3ccc(Cl)cc3s2)CC1,-3%,?,4%,18µM*
CCOc1ccc(-c2nc(-c3ccc(OC)cc3)no2)cc1OCC,9%,13µM*,7%,i
COc1ccccc1N1CCN(Cc2ccc(O)c3ncccc23)CC1,0.14µM*,?,0.16µM*,5.2µM*
Cc1cccc2[nH]c3c(N4CCC5(CC4)OCCO5)ncnc3c12,?,?,18µM*,i
CCCCCCCCCC[n+]1cc(Br)cc(Br)c1,.,i,.,?
Oc1ccc(C[C@H]2CN([C@@H](Cc3ccc(O)cc3)CN3CCC[C@@H]3CN3C(=S)NC[C@@H]3Cc3ccccc3)C(=S)N2CC2CCCCCC2)cc1,12µM*,i,16µM*,?
SMILES,HT1080-NT tox,KB-V1 MDR tox,HT1080 IDH1KD tx,KB-3-1 cytotox
O=C1Nc2ccccc2/C1=N/N=C/c1cccc(O)c1,3%,i,-4%,i
CC(=O)c1ccc(NC(=S)Nc2ccc(Br)c(Cl)c2)cc1,-18%,i,-28%,i
CCCCn1cc(S(=O)(=O)c2ccc(OC)cc2)c(=O)c2cc(CC)ccc21,.,i,.,i
C/C(N)=C(/C#N)C(=O)COC(=O)c1cc(-c2ccc(Br)cc2)nc2ccccc12,?,21µM*!,?,?
O=C(c1cn(Cc2ccccc2)nc1-c1ccc(Cl)cc1)N1CCN(c2ccccn2)CC1,-13%,.,-1%,.
O=[N+]([O-])c1ccc(N=Nc2c(Cl)cc(O)cc2Cl)cc1,6.5µM*,i,8.2µM*,18µM*
